According to paper PMC12136788:
Substitutions are numbered along the chain they refer to. The full ranking holds about 24,000 sequences; the median of “enrichment r” is about 0.99, and the highest 2% start at about 3.7. The sample as a whole holds a higher share of the highest values than the screen did.

T1: UNK ZnF1-3 (human, UniProt Q9C0B0 31-174)
T1 sequence: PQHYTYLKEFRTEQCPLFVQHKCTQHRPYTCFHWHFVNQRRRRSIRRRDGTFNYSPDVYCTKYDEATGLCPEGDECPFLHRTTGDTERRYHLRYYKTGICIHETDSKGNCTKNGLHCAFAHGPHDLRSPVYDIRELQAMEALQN

B1: chr8:59488481:59488482:+_ENSG00000137575_ENST00000447182|hu_mus|motif|central (ssRNA)
RNA: GGGAGUUCUACAGUCCGACGAUCUCCAGCAUCGUUACCUGUCACAGGUGCUACCAUAUAGUUCACACUGGAUGGUCUUGCGGCCAACCCUUGUGCUGGUGCUCCAGAGACCAUGGGCAUGCUCUCACAUAUUUCAGCUUCAUUCAACAGAGGAUUGAGCAUCA
B2: chr11:77340908:77340909:-_ENSG00000074201_ENST00000525064|hu_hu|hu_hu_hu_mus_True|8_108 (ssRNA)
RNA: GGGAGUUCUACAGUCCGACGAUCGUUUCGGUCCCUGGACACCGCAUGUAAACUAAUGGUGGGGUAUUCCAGUGAGAAUCCUAAUCCCGAACCAUCUAACCAGGACAGGCGGCUCUCCGCGAUGUAAAGGGUACCAGUGCCGAGCAACAGAGGAUUGAGCAUCA
B3: chr3:119217614:119217615:+_ENSG00000113845_ENST00000264244|hu_hu|FALSE|FALSE (ssRNA)
RNA: GGGAGUUCUACAGUCCGACGAUCCUCUACAGAGAAAGCUCCGCGGUGCCGGUGGCGGCACCUCCAUGGCCUUCUCUCGACCUACGGACAAACUUGAGCGCUCAGGACUUCAAGUCCUCGCGGACGUGCCGCGGGAGAGCGUAACAACAGAGGAUUGAGCAUCA
B4: 60766971_60767091_3885_CDS_ENSG00000011028_ENST00000303375|human|control|control (ssRNA)
RNA: GGGAGUUCUACAGUCCGACGAUCCGUGCGCAGCCCUCGGGCAGCCUGCGUGAGGAAGGCCUGGGUGUAGGGGUCGGGCACGUAGGCCAGGCUGGCAUUGCGGCUCUCACACAGCAGGAGGGCAUCGUGCCAGCGCAGCGGCUUCAACAGAGGAUUGAGCAUCA
B5: 87419285_87419405_2552_3pUTR_ENSMUSG00000028496_ENSMUST00000078090|mouse|control|control (ssRNA)
RNA: GGGAGUUCUACAGUCCGACGAUCGAAAAUCAAGGUGGCUAUUUGGUCCCCCCAGUUGGUAACUAUGUCCUGGAACUGGGAAAACAAAGAUGGAAACCAUAGACUGCAACAAGUUAAAGGACCUGGGAAGAGUUGGUGGAAAGUCAACAGAGGAUUGAGCAUCA
B6: 193603509_193603629_2668_3pUTR_ENSMUSG00000026623_ENSMUST00000110855|mouse|control|control (ssRNA)
RNA: GGGAGUUCUACAGUCCGACGAUCUAAAUCACAUGAACAAAAGGACAAAUCUUUCAAAAGGUUUCUACGAUGAACAGAAACUUGCUUGGCUUUGCCCUCUUAGAAGACGACUGGAAGAGACUGGGAAGUGUUUUUGAGCUGCUGCAACAGAGGAUUGAGCAUCA
B7: chr22:38881817:38881818:-_ENSG00000100201_ENST00000396821|hu_hu|motif|central (ssRNA)
RNA: GGGAGUUCUACAGUCCGACGAUCUUAUUCCAGACUGGAUCAUUUUGGUGGGCAGAAGAAACCUGGCAGUGAAUUCGGACGGAUCUGCAUGAAAAGACAAAUCACGAUGGUUGGGGGGAAAAAUUAAAAAAAAAAAAAGAAAAACAACAGAGGAUUGAGCAUCA
B8: chr12:39763582:39763583:-_ENSG00000139116_ENST00000544797|hu_hu|FALSE|FALSE (ssRNA)
RNA: GGGAGUUCUACAGUCCGACGAUCCUCUAAGAAUUGGGCAUUCACUUUAAAAUCUGGAGCAGGAAGCCCAUUUUUAAUUGCUAUGUGUUUUUUUUCUUCAAUACUCUUAAAAAGGUGUUUAACAGCUCGAGAAAUAAUACCCAGCAACAGAGGAUUGAGCAUCA
B9: chr16:45711415:45711416:-_ENSMUSG00000022658_ENSMUST00000096057|mus_hu|FALSE|FALSE (ssRNA)
RNA: GGGAGUUCUACAGUCCGACGAUCUUAUUAGGUGCAUUCUAUAAGUUGAAGAGGAGAAUUUUUGGCAAAUAAAUAAAUAAAUAAAUAAAUAAUCAAACAGAGACUCUGGGGCCCGAGGAGCUCAGGAAAACGGAAGCGGAGUCUCAACAGAGGAUUGAGCAUCA
B10: 36507729_36507849_895_3pUTR_ENSMUSG00000043671_ENSMUST00000051377|mouse|control|control (ssRNA)
RNA: GGGAGUUCUACAGUCCGACGAUCGAAAGAGGCUGUAAAUUUGGUCUCAGGAAGUAGGUAAUUGCUGCAAUCUGAAUUGCAAAAAAAGGCAGAGCCCAGUUCUCCCUCAGCGGGAUGGUAAACUCGACUCUUGUGGUGUCUAUUCAACAGAGGAUUGAGCAUCA
B11: chr22:38881817:38881818:-_ENSG00000100201_ENST00000396821|hu_hu|FALSE|FALSE (ssRNA)
RNA: B7 RNA with G76U, G77A, G80U, G81A
B12: chr17:26793470:26793471:+_ENSMUSG00000001576_ENSMUST00000167662|mus_mus|FALSE|FALSE (ssRNA)
RNA: GGGAGUUCUACAGUCCGACGAUCAUUGGAAUCAGAGGAAAAAUUACAAAUGGCAGAGAAUCCAGCUACCCAUAAGAGACUAUUUAAGAAAAACAAAACCAAAACCAAACAAAAACAAAAAACCCCAAAACUUCCUACUGCAGGCAACAGAGGAUUGAGCAUCA
B13: chr1:66459500:66459501:+_ENSMUSG00000015222_ENSMUST00000114013|mus_hu|motif|central (ssRNA)
RNA: GGGAGUUCUACAGUCCGACGAUCUAAAAAGGCAGGGGCAAAGGGCGAUGUUUCUGUAACUAUUUCAUUCUUCAUGACAUCGGAAGGAAGAGUGAAGCUUCCCCCUUGAAAGGGACUUGGCAUGGGAGAAUCAAACUGUUUCCCCAACAGAGGAUUGAGCAUCA
B14: chr12:55960871:55960872:-_ENSMUSG00000062929_ENSMUST00000078124|mus_mus|motif|central (ssRNA)
RNA: GGGAGUUCUACAGUCCGACGAUCUACUAAGCUUUAAGACUGCUAUACGAUUUUUUUUUCCCAAUUCAUUUUGGAAAAGCGGUGAAGGAACUGUGGCUGAGACAAACAUUCCUAAACAUCACAAUCAUCAUUAACCUUCGAAUGCAACAGAGGAUUGAGCAUCA

What follows are binders tested against T1, UNK ZnF1-3 (assay: nsRBNS (natural sequence RNA bind-n-seq); RBNS binding buffer (assumed for nsRBNS): 25 mM Tris pH 7.5, 150 mM KCl, 3 mM MgCl2, 0.01% Triton X-100, 500 ug/ml BSA, 20 U/ml SUPERase-In, 4 C; UNK is unkempt and MSI1 is Musashi-1; names of the RNAs are library labels; protein concentration not given here; high values mean tight binding).
Binder B1 has a binding signal of 0.558 enrichment R.
B2 gave a binding signal of 1.38 enrichment R.
In the case of B3, the binding signal is reported as 0.297 enrichment R.
B4 was tested, and the binding signal was 0.311 enrichment R.
For B5, the binding signal was 1.56 enrichment R.
Binder B6 has a binding signal of 1.27 enrichment R.
Binder B7 has a binding signal of 13.5 enrichment R.
With B8 the binding signal was 2.47 enrichment R.
In the case of B9, the binding signal is reported as 13.2 enrichment R.
B10 was tested, and the binding signal was 0.793 enrichment R.
B11 gave a binding signal of 11.1 enrichment R.
B12 was tested, and the binding signal was 3.74 enrichment R.
In the case of B13, the binding signal is reported as 0.819 enrichment R.
Work on B14 yielded a binding signal of 0.982 enrichment R.
